Bioassay records (PubChem BioAssay)
Only some compounds are listed: those with a hit (about 19% of all), similar ones and a draw of the others.
DT40 TDP1 no CPT – qHTS for Inhibitors of human tyrosyl-DNA phosphodiesterase 1 (TDP1): qHTS in cells in absence of CPT; DT40 Tdp1-/- hTDP1 cells, no CPT, ATP luminescence, 48 h; Potency, µM (doses to about 46.2 µM), for inactives: top-dose activity change, negative = growth inhibition, usual class: inhibitors; actives 15% (n = 420,000); note: potency is the fitted concentration of half-maximal effect; % is set by controls: 0 for no effect and ±100 for the full control effect; nearly all actives have a fitted effect of over 55% in size
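A cellular qHTS used chicken DT40 cells lacking endogenous Tdp1 but carrying stably transfected human TDP1. Compounds were applied without camptothecin, and cell growth kinetics were judged by ATP-dependent luminescence after ≥48 hr.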
DT40 TDP1 CPT – qHTS for Inhibitors of human tyrosyl-DNA phosphodiesterase 1 (TDP1): qHTS in cells in presence of CPT | chicken DT40 Tdp1-/-;hTDP1 cells + 20 nM CPT, ATP luminescence, 48 h | Potency, µM (top dose mostly 46.2 µM), for the others: top-dose activity change, negative = growth inhibition, usual class: inhibitors | actives 12% (n = 420,000) | AID 686979, 2013; note: potency is the fitted concentration of half-maximal effect; % is set by controls: 0 for no effect and ±100 for the full control effect; nearly all actives have a fitted effect of over 55% in size
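Cell growth measured by CellTiter-Glo luminescence after a minimum 48 h, 37 C compound exposure with 20 nM CPT in Tdp1-knockout DT40 cells stably expressing hTDP1, seeded 400/well; qHTS titration format.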
IL1B secr inh – qHTS for Inhibitors of Inflammasome Signaling: IL-1-beta AlphaLISA Primary Screen. THP-1 LPS/ATP IL-1B secretion, AlphaLISA, 16 h; hits give low values. activity change, % at 57.5 µM. actives 4.7% (n = 360,000). AID 743279, 2014; in the data active = activity change below about -50%; inconclusive = mostly about -30% to -49%; note: % is set by controls: 0 for no effect and ±100 for the full control effect
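Secreted IL-1B measured by AlphaLISA bead assay after 16 h compound exposure of THP-1 cells; compounds (final up to 57.5 uM) added 1 h before LPS (250 ng/mL) and ATP (1.25 mM) stimulation; lower signal means less secretion.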
Chronic BCR inh – qHTS Assay to Find Inhibitors of Chronic Active B-Cell Receptor Signaling; ABC-DLBCL IkBa-CBG/CBR reporter, luminescence ratio, 4 h; Potency, µM (top dose mostly 46.1 µM), for the others: top-dose activity change, negative = inhibition, usual class: inhibitors; actives 0.05% (n = 340,000); AID 493014, 2011; active = well fitted inhibition curve with a large enough effect in the signal ratio, with a control signal flat, not every such curve was filed as active; inconclusive = small, poorly fitted or top-dose-only effect, or effect the other way, or a change in a side signal; the % refers to the signal ratio;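 note: potency is the fitted concentration of half-maximal effect; plate controls were basal doxycycline-induced cells for no effect and cells given 10 µM MG132 for full effect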
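Compounds up to 46 uM were incubated four hours with TMD8 cells whose green CBG68 luciferase is fused to IkappaBalpha; red CBR luminescence normalised the signal, and concentration-effect curves were fitted to fusion, red and ratio data.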
MCF10A rereplic – A quantitative high throughput screen for small molecules that induce DNA re-replication in MCF 10a normal breast cells. MCF 10A DNA re-replication, Hoechst nuclear intensity, 48 h. Potency, µM (series often up to 46.1 µM), inactives show top-dose activity, positive = re-replication, hits mostly activators. actives 2.9% (n = 350,000). AID 624296, 2012; note: potency is the fitted concentration of half-maximal effect; % of control where 0% means no effect; nearly all actives have a fitted effect of over 50% in size
SW480 rereplic – A quantitative high throughput screen for small molecules that induce DNA re-replication in SW480 colon adenocarcinoma cells; Potency, µM (series often up to 46.1 µM), without a hit: at the highest dose re-replication activation, most hits filed as activators; actives 1.8% (n = 340,000); SW480 DNA re-replication, Hoechst DNA content imaging, 48 h; note: potency is the fitted concentration of half-maximal effect; % of control where 0% means no effect; nearly all actives have a fitted effect of over 55% in size
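DNA re-replication was detected as more nuclei of elevated Hoechst intensity after 48 hr exposure to compound (23 nL pinned per well of 250 cells).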
The depositor's hits bear a star; ? = inconclusive; . = no result shown; [ ] = another dose, or the depositor's remark. Unless noted, calls come from the whole dose curve; as a rule, active = well fitted curve in the direction sought with a large enough effect; inconclusive = small, poorly fitted or top-dose-only effect, or another doubt; inactive = no such curve, though single readings can be large; an effect the other way counts as inactive or inconclusive.

SMILES	DT40 TDP1 no CPT	DT40 TDP1 CPT	IL1B secr inh	Chronic BCR inh	MCF10A rereplic	SW480 rereplic
COc1ccccc1-c1cc(C(=O)Nc2c(C)nn(Cc3ccc(Cl)cc3)c2C)no1	21µM*	21µM*	.	.	.	.
CCCCCCc1cc2cc(-c3nnc(-c4cccc(Cl)c4)o3)c(=O)oc2cc1O	1%	11%	.	.	.	.
COc1cc(=O)n2c(c1C(=O)N(C)Cc1nonc1C)CCN(Cc1cccc(Cl)c1)CC2	-13%	4%[9.04 µM]	.	.	.	.
O=C1OC(/C(=C\NCc2ccccc2)[N+](=O)[O-])c2ccccc21 (configuration not stated)	-27%	-9%	-5	3%	-1%	-7%
CCN(CC(=O)Nc1ccc(NC(C)=O)cc1)C(=O)c1cc(-c2ccccc2)nn1-c1ccccc1	-23%	-20%	-9	7%	4%	-16%
O=C(CCNC(=O)c1ccc([N+](=O)[O-])cc1)Nc1nc2ccccc2[nH]1	-29%	-4%	-6	?	-27%	-5%
Cc1nn(C(C)C(=O)N2CCN(c3ccc(Cl)cc3)CC2)c(=O)c2cc3occc3n12 (configuration not stated)	16µM*	?	.	.	.	.
Cc1cccc(C)c1NC(=O)Cn1c(=O)n(Cc2ccc(C(=O)NCc3ccco3)cc2)c(=O)c2sccc21	23µM*	21µM*	.	.	.	.
COc1ccc(C(=O)NCC2Cc3c(F)ccc(-c4nc(C)cnc4C)c3O2)cc1F (configuration not stated)	-25%	-2%[9.04 µM]	.	.	.	.
CCCCn1nnnc1C(c1ccccc1)N1CCN(C)CC1 (configuration not stated)	-14%	2%	4	.	.	.
CCOC(=O)N1CCN(CCC(=O)c2ccc(Br)cc2)CC1	7.3µM*	2.9µM*	-10	-7%	?	?
COC(=O)N1C(=O)[C@](Cc2ccccc2)(c2ccccc2)N1C(=O)OC	12µM*	13µM*	-103*	-1%	?	?
COc1ccc(-c2cc3c(o2)CCCC3OCCN2CCOCC2)cc1 (configuration not stated)	?	?	5	.	.	.
COc1cc(C2CC(=O)Nc3c2c(=O)n(C)c(=O)n3C)cc(OC)c1OC (configuration not stated)	4%	4%	.	7%	.	.
Cc1cc(NC(=O)c2sccc2C)n(-c2nc3ccccc3[nH]2)n1	16µM*	?	-82*	3%	?	11%
O=C(NCCCNC(=O)c1cccs1)c1cccs1	9.2µM*	8.2µM*	15	-2%	-3%	0%[9.22 µM]
CCOC(=O)N1CCN(C(=O)CSc2nc3c([nH]c4ccccc43)c(=O)n2CC)CC1	15µM*	?	-9	?	15%	10%
O=C(NNC(=O)c1ccc(S(=O)(=O)N2CCOCC2)cc1)c1ccccc1	4%	-3%	2	-10%	2%	-8%
O=[N+]([O-])c1ccc(Cl)c2c1C1C=CCC1C(c1ccccn1)N2 (configuration not stated)	?	18µM*	0	0%	?	-7%
COc1ccccc1C(=O)Nc1nc2ccccc2s1	10µM*	16µM*	-1	?	17%	-1%
CCN(CC(=O)NCc1cccs1)C(=O)c1ccc(S(=O)(=O)Nc2ccccc2C)cc1	?	?	10	?	5%	-16%
